# High-throughput results: PubChem, National Center for Advancing Translational Sciences (NCATS)
# HTT prom inh = Primary qHTS for Identification of Small Molecule Inhibitors of Huntingtin Promoter Activity | HEK293 HTT promoter firefly luciferase reporter, 24 h | Potency, µM (series often up to 57.5 µM), for the others: top-dose activity change, negative = inhibition, actives largely listed as inhibitors | 48,000 tested, 0.93% active | AID 1508623, 2021; note: potency is the fitted concentration of half-maximal effect; nearly all actives have a fitted effect of over 50% in size
#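 HEK293 Fluc reporter, 2,500 cells/well, 24 h pre-culture; cpds up to 57.5 uM final, 24 h 37 degrees C; Dual-Glo, 10 min RT; normalized vehicle = 0%, zero RLU = -100%.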
# NTMT1 inhibitor = Primary qHTS for Inhibitors of N-terminal methyltransferase 1 (NTMT1): MTaseGlo Assay; Potency, µM (highest dose often 114 µM), without a hit: top-dose activity change, negative = inhibition, hits mostly inhibitors; 59,000 tested, 2.5% active; N-terminal Xaa-Pro-Lys N-methyltransferase 1 (Homo sapiens), Q9BV86; NTMT1 MTase-Glo SAH luminescence, purified enzyme;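 note: potency is the fitted concentration of half-maximal effect; plate controls were DMSO vehicle for no effect and no enzyme for full effect; nearly all actives have a fitted effect of over 65% in size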
# Target sequence (Q9BV86 whole entry, looked up): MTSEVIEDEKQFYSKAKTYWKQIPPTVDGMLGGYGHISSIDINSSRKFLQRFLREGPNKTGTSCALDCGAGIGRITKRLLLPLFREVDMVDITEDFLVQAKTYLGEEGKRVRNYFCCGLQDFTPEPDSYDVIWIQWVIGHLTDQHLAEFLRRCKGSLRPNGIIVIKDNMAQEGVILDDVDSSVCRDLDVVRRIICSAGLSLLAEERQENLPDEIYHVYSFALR
# GPR32 ag = qHTS for Agonists of Human Resolvin D1 Receptor DRV1 | Probable G-protein coupled receptor 32 (Homo sapiens), O75388 | CHO-K1 GPR32 beta-arrestin PathHunter luminescence, 90 min; zero percent set by DMSO-only wells | activation, % at 76.9 µM | 48,000 tested, 2.5% active | AID 1346428, 2018;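 active = activation of at least 60% and not above a set upper limit, about 1 call in 100 departs from these limits; inconclusive = activation of 40% to 60%, or above that upper limit; inactive = activation under 40%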; note: 0% is about no effect
#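 Beta-arrestin recruitment read-out: luminescence from complemented beta-Gal in CHO-K1 GPR32 PathHunter cells, measured 1 h after detection reagent at ambient temperature following 90 min compound exposure at 37 °C; DMSO served as basal (EC0) control.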
# GALC G270D up = A Novel Cell-Based Assay to Identify Small Molecules for B -Galactocerebrosidase; 145M-Twi-hGALC-G270D cells, HMU-beta-Gal fluorescence, 48 h; P54803; Potency, µM (titrated, usually from 57.5 µM), actives largely listed as activators; 45,000 tested, 0.1% active; note: potency is the fitted concentration of half-maximal effect; 0% is about no effect; nearly all actives have a fitted effect of over 65% in size
#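 qHTS, 1536-well; 145M-Twi-hGALC-G270D cells (WT line also made) in DMEM/F12 + 10% FBS; compound incubation on live cells; HMU-β-gal 0.1 mM final, pH 5.2, NaTC; carbonate stop; fluorescence increase = enhanced residual activity.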
# HTT-AS act = Primary qHTS for Identification of Small Molecule Activators of Huntingtin-Antisense Promoter Activity; Potency, µM (highest dose often 57.5 µM), for the others: at the top dose activity change, positive = activation, actives largely listed as activators; 48,000 tested, 0.24% active; HEK293 HTT-AS promoter firefly luciferase reporter, 24 h; response scale: percent change from vehicle, -100% = no light; note: potency is the fitted concentration of half-maximal effect; nearly all actives have a fitted effect of over 55% in size
#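 HEK293 Fluc reporter, 2,500 cells/well, 24 h pre-culture; cpds up to 57.5 uM final, 24 h 37 degrees C; Dual-Glo, 10 min RT; normalized vehicle = 0%, zero RLU = -100%.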
# FH mod = Identification of activators of human fumarate hydratase by quantitative high-throughput screening; Fumarate hydratase, mitochondrial (Homo sapiens), P07954; FH coupled MDH/diaphorase resazurin fluorescence, 15 min; Potency, µM (series often up to 79.9 µM), for inactives: at the top dose activity change, negative = inhibition, usual class: inhibitors; 54,000 tested, 0.22% active; note: potency is the fitted concentration of half-maximal effect; % is set by controls: 0 for no effect and ±100 for the full control effect; the screen sought activators but most active calls are inhibition curves; nearly all actives have a fitted effect of over 45% in size
# Target sequence (P07954 whole entry, looked up): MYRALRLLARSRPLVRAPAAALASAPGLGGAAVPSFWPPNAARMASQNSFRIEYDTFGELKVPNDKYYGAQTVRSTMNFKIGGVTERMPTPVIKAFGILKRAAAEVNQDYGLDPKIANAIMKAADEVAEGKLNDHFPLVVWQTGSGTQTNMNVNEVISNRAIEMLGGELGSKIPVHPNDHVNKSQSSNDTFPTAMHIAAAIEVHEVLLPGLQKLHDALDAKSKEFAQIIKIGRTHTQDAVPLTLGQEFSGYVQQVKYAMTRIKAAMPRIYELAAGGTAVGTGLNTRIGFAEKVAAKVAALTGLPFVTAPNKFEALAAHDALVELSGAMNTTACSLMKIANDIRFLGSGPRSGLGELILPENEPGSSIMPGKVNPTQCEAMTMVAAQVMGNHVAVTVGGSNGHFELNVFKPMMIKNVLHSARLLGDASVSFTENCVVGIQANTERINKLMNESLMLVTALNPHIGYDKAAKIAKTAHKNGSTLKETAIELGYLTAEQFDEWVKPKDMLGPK
# Numbers without * were called inactive; i = inactive; ? = inconclusive; / = not tested or not shown; ! = a repeat was not active; [ ] = another dose, or the depositor's remark. An excerpt weighted towards active compounds, which were near 4.7% of everything screened. Unless noted, calls come from the whole dose curve; as a rule, active = well fitted curve in the direction sought with a large enough effect; inconclusive = small, poorly fitted or top-dose-only effect, or another doubt; inactive = no such curve, though single readings can be large; an effect the other way counts as inactive or inconclusive.
SMILES,HTT prom inh,NTMT1 inhibitor,GPR32 ag,GALC G270D up,HTT-AS act,FH mod
COc1ccc(NCc2ccc(O)c3ncccc23)nc1,/,-1%,/,/,/,/
COc1cccc(C(=O)Nc2ccc([S+](=O)([O-])Nc3nccs3)cc2)c1O,/,12%,/,/,/,/
Nc1nccc2c1ncn2[C@@H]1C=C(CO)[C@@H](O)[C@H]1O,/,-97%,/,/,/,/
Cc1ccc2nc(-c3ccccn3)c(Nc3ccccc3C)n2c1,35µM*,9%,-107,i,-75%,?
CCc1ccc(CNC(=O)C2CCCN(c3nn4cc(-c5ccc(F)cc5)nc4s3)C2)cc1 (stereo not given),4µM*,-9%,-10,i,-73%,-2%
COc1ccc(N2CCN(C(=O)C3CCCN(S(=O)(=O)c4ccc5c(c4)CCCN5C(C)=O)C3)CC2)cc1 (stereo not given),?,-1%,3,i,-47%,-5%
CCOc1ccccc1Nc1sc(C(=O)c2ccccc2)c(N)c1C(=O)Nc1ccc(F)cc1,?,4%,-51,i,-8%,4%
C[C@@H]1CC2C3C[C@H](F)C4=CC(=O)C=C[C@]4(C)[C@@]3(F)[C@@H](O)C[C@]2(C)[C@@]1(OC(=O)c1ccco1)C(=O)SCF (stereo not given in full),/,7%,/,/,/,/
NC1[C@H]2CN(c3nc4c(cc3F)c(=O)c(C(=O)O)cn4-c3ccc(F)cc3F)C[C@@H]12 (stereo not given in full),69%,?,29,i,32µM*,-5%[53.3 µM]
O=C(c1ccc(Nc2nccc(-c3cc4ccccc4s3)n2)cc1)N1CCC(N2CCCC2)CC1,-22%,28µM*!,/,/,-37%,-13%
Fc1ccc(-n2ncc3c(Nc4ccc5c(c4)OCCO5)ncnc32)cc1,2%,2%,92*,i,?,-32%
O=C(CCCCn1c(=O)[nH]c2ccsc2c1=O)N1CCN(c2cccc(Cl)c2)CC1,?,0%,72*,i,-36%,-22%
Cc1cc(NS(=O)(=O)c2ccc(NC(=O)C(C)(C)c3ccc(Cl)c(Cl)c3)cc2)no1,/,5%,/,/,/,/
CCc1ccc(CN2CCc3nc(Nc4ccc5c(c4)OCCO5)ncc3C2)cc1,-38%,89µM*,-22,i,-17%,?
COc1ccc(-c2nc(CSCC(=O)N3CCN(c4cc(Cl)ccc4C)CC3)c(C)o2)cc1,13µM*,3%,-14,i,-55%,?
Cc1ccc(NC(=O)Cn2c(=O)oc3cc(S(=O)(=O)NCc4ccccc4)ccc32)cc1,?,-2%,81*,i,-31%,-7%
O=C(Nc1ccc(Br)cc1)c1ccc(F)c(S(=O)(=O)N2CCc3ccccc32)c1,14µM*,16%,-9,i,-45%,-27%
CCc1nn2c(=O)cc(COC(=O)C(c3ccccc3)c3ccccc3)nc2s1,-27%,4%,9,i,-13%,-17%
Nc1ccc2c(c1)CN1C(=O)c3ccccc3C1=N2,-27%[25.2 µM],13µM*,14,i,-52%[25.1 µM],3%[20.6 µM]
CCOc1ccc(NS(=O)(=O)c2ccc3[nH]c4c(c3c2)CCCCC4)cc1,?,-12%,66*,i,7%[11.5 µM],?
Cc1csc(CNc2ncnc3ccc(-c4ccco4)cc23)c1,/,7%,/,/,/,/
Fc1ccc(-c2nc(CCCCSc3nnc(-c4cccc5ccccc45)o3)no2)cc1,/,4%,/,/,/,/
COc1ccccc1N1CCN(C(=O)c2cn(CC(C)C)c(=O)c3c2c2ccccc2n3C)CC1,?,?,-30,i,-30%,-14%
COc1cc(OC)cc(-c2nc3nc(C)c(CCC(=O)Nc4ccc(F)cc4F)c(C)n3n2)c1,-32%,89µM*,0,?,-14%,-13%
COc1cc(O)c(C(CC(=O)N2CCCC(COc3ccc(F)cc3)C2)c2ccc3c(c2)OCO3)c(OC)c1 (stereo not given),/,8%,/,/,/,/
SMILES,HTT prom inh,NTMT1 inhibitor,GPR32 ag,GALC G270D up,HTT-AS act,FH mod
COc1ccccc1Nc1ncc2c(n1)CCN(Cc1cc(F)cc(F)c1)C2,?,1%,21,i,-15%,-15%
Cc1ccc(CNS(=O)(=O)c2cc3c(cc2Cl)NC(=O)CO3)o1,3%,89µM*,-8,i,-4%,-20%
CC(C)c1ccc(=O)n(CC(=O)NCCc2ccccc2)n1,/,19%,/,/,/,/
CC(C)OC(=O)C(C(=O)OC(C)C)=C1SC=CS1,8%,?,73*,i,-6%,-1%[53.3 µM]
Cc1ccc(-c2c(C)n3c4c(=O)n(C)c(=O)n(C)c4nc3n2CCCO)cc1,10µM*,?,60*,i,-62%,-7%
CCC(=O)N1CCc2cc(S(=O)(=O)CCC(=O)Nc3ccc(OC(F)(F)F)cc3)ccc21,?,8%,65*,i,-25%,-7%
CCOc1ccc(-n2c(SCC(=O)N3CCCC3)nc3c([nH]c4ccccc43)c2=O)cc1,-3%,26%,77*,i,-11%,4%
COc1ccc(C(=O)Nc2ccc(N3CCN(c4ccccc4)CC3)c(C(=O)O)c2)cc1,-16%,18%,4,i,24%,-14%
Cc1cccc(-c2[nH]c(C(C)(C)C)nc2-c2ccc3c(c2)OCO3)n1,?,24%,/,/,-30%,4%[53.3 µM]
CC1(c2ccccc2)CC(C)(C)N(C(=O)c2cccc(Cl)c2)c2ccccc21 (stereo not given),?,1%,-30,i,-26%,-18%
COc1ccc(C(=O)CN2CCN(S(=O)(=O)c3ccc(C(C)C)cc3)CC2)cc1,?,56µM*,20,i,-25%,-5%
CC(C)c1ccccc1NC(=O)CSc1nnc(COc2ccccc2Cl)o1,-36%,14%,87*,i,-18%,2%
CN(C)S(=O)(=O)N(CC(=O)NCCSc1ccccc1)c1ccccc1,-14%,-18%,2,i,-17%,-2%
COc1ccc(CN2CCN(C(c3ccc(F)cc3)c3ccc(F)cc3)CC2)c(OC)c1OC,-26%,-2%[57.5 µM],78*,i,-27%,-12%
C=C1CC2C3(C)C(O)CC(=O)C(C)(C)C3C(OC(C)=O)C(OC(C)=O)C2(C)C2C(=O)OC(C)(C(=O)OC)C(=O)C12C (stereo not given),/,1%[29.8 µM],/,/,/,10%[53.3 µM]
Cc1ccc(-c2cc(C(=O)Nc3ccc(S(=O)(=O)Nc4ccc(C#N)cc4)cc3)c3ccccc3n2)cc1C,/,11%,/,/,/,/
CCN1CCc2nc3sc(C(=O)Nc4cccc(Cl)c4C)c(N)c3cc2C1,-29%,?,121*,i,-32%,-8%
COc1cc2ncnc(Nc3ccc(O)c(Br)c3)c2cc1OC,/,40µM*,/,/,/,-7%
